High-throughput results from PubChem.
G9a inh: qHTS Assay for Inhibitors of Histone Lysine Methyltransferase G9a; Histone-lysine N-methyltransferase EHMT2 (Homo sapiens), Q96KQ7; G9a H3K9 monomethylation, AlphaScreen, 2 h; Potency, µM (doses to about 102 µM), inactives show at the top dose activity, negative = inhibition, most hits filed as inhibitors; actives 8.8% (n = 350,000); note: potency is the fitted concentration of half-maximal effect; % is set by controls: 0 for no effect and ±100 for the full control effect; nearly all actives have a fitted effect of over 75% in size
Target sequence (Q96KQ7 913-1193 limits assumed): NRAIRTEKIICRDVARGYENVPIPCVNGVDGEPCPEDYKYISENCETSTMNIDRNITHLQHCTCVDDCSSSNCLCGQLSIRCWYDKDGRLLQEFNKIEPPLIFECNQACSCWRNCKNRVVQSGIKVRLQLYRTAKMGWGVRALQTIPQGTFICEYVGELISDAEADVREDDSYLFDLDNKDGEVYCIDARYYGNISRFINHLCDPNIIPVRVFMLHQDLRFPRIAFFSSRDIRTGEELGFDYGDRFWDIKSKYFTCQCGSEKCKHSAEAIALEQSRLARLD
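Quantitative HTS format: methyltransferase activity on a biotin-tagged H3K9 peptide is measured by AlphaScreen, using a rabbit anti-monomethyl-H3K9 antibody with streptavidin donor and anti-IgG acceptor beads. Final levels are 20 nM enzyme, 500 nM peptide, 20 uM SAM; 2 h RT.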
CtBP-E1A blk: qHTS Assay for Inhibitors of the CtBP/E1A Interaction | CtBP / adenovirus E1A interaction (AlphaScreen) | AlphaScreen GST-E1A/His-CtBP binding, 1536-well; active compounds read low | activity change, % (test concentration not listed) | actives 0.49% (n = 340,000) | AID 651724, 2012; in the data active = activity change below about -65%; inconclusive = mostly about -30% to -63%; note: % is set by controls: 0 for no effect and ±100 for the full control effect
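AlphaScreen with 125 nM GST-E1A and 125 nM His-CtBP (5X stocks) in Tris pH 8.0, 300 mM NaCl, BSA, Tween 20, TCEP. Compounds preincubated 2 h at 37 deg C, then glutathione donor/nickel acceptor beads added for 1 h at 37 deg C in dark.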
BAZ2B inh: qHTS Assay for Inhibitors of BAZ2B; Bromodomain adjacent to zinc finger domain protein 2B (Homo sapiens), Q9UIF8; AlphaScreen BAZ2B-H3K14Ac peptide displacement; Potency, µM (doses to about 114 µM), inactives show at the highest dose activity change, negative = inhibition, usual class: inhibitors; actives 4.4% (n = 360,000); AID 504333, 2011; note: potency is the fitted concentration of half-maximal effect; % is set by controls: 0 for no effect and ±100 for the full control effect; nearly all actives have a fitted effect of over 60% in size
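AlphaScreen displacement of biotin-H3(5-23)K14Ac peptide (50 nM final) from BAZ2B (50 nM final) in PBS pH 7.4, 0.01% Tween-20; complex preformed 30 min RT, then compounds (top 110 uM) 30 min RT, beads 20 min dark.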
JMJD2A Tudor: qHTS Assay for Inhibitors of JMJD2A-Tudor Domain. AlphaScreen JMJD2A-Tudor / H3K4me3 peptide binding. Potency, µM (series often up to 114 µM), inactives show at the top dose activity change, negative = inhibition, actives largely listed as inhibitors. actives 4.4% (n = 390,000); note: potency is the fitted concentration of half-maximal effect; % is set by controls: 0 for no effect and ±100 for the full control effect; nearly all actives have a fitted effect of over 50% in size
HP1b binding inh: HTS for Inhibitors of HP1-beta Chromodomain Interactions with Methylated Histone Tails. Chromobox protein homolog 1 (Homo sapiens), P83916. Potency, µM (doses to about 114 µM), inactives show at the highest dose activity change, negative = inhibition, actives largely listed as inhibitors. AlphaScreen HP1-beta / biotin-H3K9me3 peptide binding. actives 0.56% (n = 390,000); note: potency is the fitted concentration of half-maximal effect; nearly all actives have a fitted effect of over 70% in size
Target sequence (P83916 whole entry, looked up): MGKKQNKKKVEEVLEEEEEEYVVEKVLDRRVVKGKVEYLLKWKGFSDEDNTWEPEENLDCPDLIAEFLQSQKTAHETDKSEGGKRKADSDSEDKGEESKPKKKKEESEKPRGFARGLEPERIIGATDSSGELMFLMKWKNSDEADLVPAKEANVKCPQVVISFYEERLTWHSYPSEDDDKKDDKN
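AlphaScreen: HP1-beta (50 nM) preformed 30 min with biotin-H3(1-18)K9me3 peptide (50 nM) in PBS pH 7.4, 0.01% Tween-20. Compound added for 30 min at RT, then streptavidin donor/nickel chelate acceptor beads (10 ug/mL) for 30 min.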
Six1-Eya2 blk: qHTS Assay for Inhibitors of the Six1/Eya2 Interaction. actives 0.56% (n = 360,000). AlphaScreen GST-Six1/His-Eya2 binding, biochemical; active compounds read low. activity change, % (concentration not given with the values). AID 651725, 2012. Homeobox protein SIX1 (Homo sapiens) + Protein phosphatase EYA2 (Homo sapiens), …; in the data active = activity change below about -65%; inconclusive = mostly about -30% to -63%; note: % is set by controls: 0 for no effect and ±100 for the full control effect
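Six1/Eya2 binding was read as AlphaScreen signal after compounds were pinned into GST-Six1 plus His-tagged Eya2 (5X stock 250/500 nM) in pH 8.0 Tris/NaCl/TCEP buffer, beads added, then incubated 1 h, 37 C, dark.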
The depositor's hits bear a star; u = inconclusive; x = not tested or not shown; [ ] = remark or other dose. Most compounds without a hit are left out; they make up all but 10% or so of the library. Unless noted, calls come from the whole dose curve; as a rule, active = well fitted inhibition curve with a large enough effect; inconclusive = small, poorly fitted or top-dose-only effect; inactive = no such curve, though single readings can be large or run the other way.

SMILES	G9a inh	CtBP-E1A blk	BAZ2B inh	JMJD2A Tudor	HP1b binding inh	Six1-Eya2 blk
CN(C)CC(C)(C)CNS(=O)(=O)c1ccc(Cl)cc1	-63.1%	2.8	x	-7.5%	39.7%	10.3
CC(=O)Nc1sc(N/N=C/c2ccccc2)nc1-c1ccc(C)cc1	15.8µM*	-3.9	u	u	u	-1.1
CC(=O)Nc1ccc(NC(=O)Cn2cc3c(n2)CCCCC3)cc1	15.8µM*	x	-34.9%	-16.8%	37.7%	x
CCCCOc1ccc(N=Nc2ccc(N)nc2N)cn1	19.8%[0.501 µM]	x	13.9%	35.5µM*	u	-7.5
Cc1ccccc1NC(=O)c1c(NC(=O)C(F)(F)F)sc2c1CCCCC2	8.91µM*	x	-14.1%	-20.9%	12.5%	x
CCOC(=O)Cn1c(=O)c2c(nc3n2CCN3c2ccc(CC)cc2)n(C)c1=O	8.0%[59 µM]	x	30.6%	27.6%	81.6%	x
Cc1c(NC(=O)C(C)OC(=O)c2cc(-c3cccc4ccccc34)nc3ccccc23)c(=O)n(-c2ccccc2)n1C (stereo not drawn)	11.2µM*	-12.6	-4.7%	-27.1%	-2.7%	-2.6
CC(C)(C)NC(=O)CN(Cc1ccc2c(c1)OCO2)C(=O)CCC(=O)Nc1nccs1	39.8µM*	7.0	-21.3%	-2.0%	39.2%	-2.9
CCc1ccc(-n2nc(C)c3c(C)cc(=O)n(CC(=O)Nc4cc(C)ccc4C)c32)cc1	u	x	-4.9%	-8.0%	11.8%	x
CCCC(=O)NCc1ccccc1Cl	8.4%	4.2	-0.4%	-4.1%	27.2%	3.4
Cc1c(Cc2ccc3c(c2)OCO3)sc(NC(=O)c2ccccc2)c1C(N)=O	31.6µM*	5.3	-0.1%	-14.1%	10.9%	3.3
COc1ccc(S(=O)(=O)Nc2c(O)ccc3ccccc23)cc1OC	x	5.2	x	79.4µM*	70.8µM*	-13.6
CCOc1ccc(NC(=O)Cn2c(=O)n(Cc3nc(-c4ccccc4)no3)c(=O)c3ccccc32)cc1	-7.0%[59 µM]	x	-5.5%	-11.7%	-6.8%	x
CCOC(=O)C1CCCN(Cc2ccc(OCc3ccccc3)c(OC)c2)C1 (stereo not drawn)	-5.8%[0.501 µM]	x	50.1µM*	u	1.0%	1.9
C#CCOCCOCCOCCNc1nc(N2CCN(C(=O)CCCCCCCCCCNC(=O)[C@H](CCCCN)n3cc(CCO)nn3)CC2)nc(N2CCN(C(=O)CCCCCCCCCCNC(=O)[C@H](CCCCN)n3cc(C[C@@H](C)CC)nn3)CC2)n1	13.6%[2.33 µM]	-17.9	u	22.4µM*	50.1µM*	0.7
O=C(CCC1CCCN(C(=O)c2ccc3c(c2)OCCO3)C1)NCc1ccccc1F (stereo not drawn)	4.8%	0.2	-0.6%	-3.5%	53.0%	-1.2
c1ccc(Nc2ncnc3sccc23)cc1	-8.6%	-11.5	0.7%	-5.0%	8.7%	7.7
COc1ccccc1NCC(=O)N/N=C(\C)c1ccc(Br)s1	u	-9.6	-4.4%	-11.6%	20.7%	5.6
Nc1nc(Nc2ccccc2F)sc1C(=O)c1ccccc1	10.5%[0.501 µM]	-10.8	44.7µM*	u	-12.5%	-0.9
O=C(CN1CCCC1)OCCCC1CCCCC1	56.2µM*	-3.3	-19.6%	-16.9%	-14.5%	1.9
CC[n+]1c(C)sc2cc(OC)ccc21	25.1µM*	-13.7	-18.4%	-10.0%	28.1%	-8.8
CC(C)C(NS(=O)(=O)c1ccc2c(c1)oc(=O)n2C)C(=O)NCCc1ccccc1 (stereo not drawn)	-31.0%[59 µM]	x	-10.1%	-10.4%	40.2%	x
O=S(=O)(NCc1ccccn1)c1ccccn1	x	-15.1	u	u	20.0%	-15.9
CC(=O)Nc1sc(NC(=O)c2ccc(Cl)cc2)nc1-c1cccs1	x	-0.8	-2.8%	-5.5%	6.5%	2.0
O=c1c2ccccc2cnn1Cc1n[nH]c(=S)n1-c1ccc(Cl)cc1Cl	u	x	3.3%	x	x	x
SMILES	G9a inh	CtBP-E1A blk	BAZ2B inh	JMJD2A Tudor	HP1b binding inh	Six1-Eya2 blk
O=C1c2cccnc2C(=O)N1C1CCCCC1	107.6%[59 µM]	1.2	79.4µM*	-7.7%	30.9%	-2.1
Clc1ccc(/C=N/c2c(-c3ccco3)nc3ccccn23)cc1	u	6.8	u	44.7µM*	u	-19.6
CCOC(=O)C1CCN(Cc2nnnn2CCc2ccccc2)CC1	x	9.4	-7.9%	2.1%	58.4%	11.9
O=C(NCc1ccccc1Cl)c1ccc(-n2cnc3cccnc32)cc1	-4.5%[59 µM]	x	-7.3%	-7.9%	17.3%	x
Cc1nn(-c2ccccc2)c(Cl)c1/C=N/NS(=O)(=O)c1ccc(Br)cc1	-21.7%	-9.6	-12.4%	-28.4%	11.5%	-11.8
CCCC(=O)NC1=C(Cl)C(=O)c2ccccc2C1=O	x	-3.8	x	1.78µM*	7.08µM*	-4.3
Cc1ccc(C(=O)COC(=O)CCC(=O)Nc2ccc(Oc3cc(C)ccc3C(C)C)cc2)cc1	u	x	6.3%	-8.3%	18.5%	x
COc1cc(OC)c(OC)cc1CNCCCSc1nnnn1C	0.8%[59 µM]	x	-8.6%	-6.3%	58.3%	x
CCOC12NC(=O)CC(=O)N1C(c1ccccc1)=CS2 (stereo not drawn)	50.1µM*	-6.0	-37.4%	-16.4%	12.5%	-4.9
Cc1ccc2c(=O)c(C(=O)c3cccc(Cl)c3)cn(CC(=O)Nc3ccc4c(c3)OCCO4)c2n1	6.6%[59 µM]	x	-0.8%	-0.6%	47.6%	x
COc1ccc(N2Nc3n[nH]c(N)c3N2)cc1	7.94µM*	-7.7	-34.7%	u	-1.8%	-12.3
CNS(=O)(=O)c1cn(CC(=O)Nc2ccc(F)cc2F)cc1S(=O)(=O)NC	-20.4%[59 µM]	x	-8.1%	-4.1%	26.0%	x
CC(C)OC(=O)Nc1ccc2c(c1)N(C(=O)N1CCN(C)CC1)c1ccccc1CC2	u	-0.2	39.8µM*	0.891µM*	44.7µM*	7.4
C=CCNC(=S)Nc1sc2c(c1C(N)=O)CCCC2	17.8µM*	-7.7	-37.6%	-33.8%	u	-5.9
